# HP1b chromo inh: HTS for Inhibitors of HP1-beta Chromodomain Interactions with Methylated Histone Tails; Chromobox protein homolog 1 (Homo sapiens), P83916; AlphaScreen HP1-beta / biotin-H3K9me3 peptide binding; Potency, µM (highest dose often 114 µM), actives largely listed as inhibitors; actives 0.56% (n = 390,000); also: nearly all actives have a fitted effect of over 70% in size
#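 Compound inhibition of the preformed complex between 50 nM HP1-beta and 50 nM biotinylated H3K9me3 peptide was read by AlphaScreen. Buffer was PBS pH 7.4 with 0.01% Tween-20. Incubations ran 30 min at room temperature, with 10 ug/mL donor/acceptor beads.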
# JMJD2A Tudor inh: qHTS Assay for Inhibitors of JMJD2A-Tudor Domain; actives 4.4% (n = 390,000); AID 504339, 2011; Potency, µM (highest dose often 114 µM), usual class: inhibitors; Lysine-specific demethylase 4A (Homo sapiens), O75164; AlphaScreen JMJD2A-Tudor / H3K4me3 peptide binding; also: nearly all actives have a fitted effect of over 50% in size
# PLK1 PBD inh: qHTS for Inhibitors of PLK1-PDB (polo-like kinase 1 - polo-box domain): Primary Screen; Serine/threonine-protein kinase PLK1 (Homo sapiens), P53350; AID 720504, 2013; Potency, µM, hits mostly inhibitors; Plk1 PBD binding of FITC phosphopeptide, fluorescence polarization; actives 2.8% (n = 360,000); also: series mostly up to about 57 µM; nearly all actives have a fitted effect of over 65% in size
# GCN5L2 inh: qHTS Assay for Inhibitors of GCN5L2; Potency, µM (series often up to 58.9 µM), usual class: inhibitors; GCN5L2 HAT assay, ThioGlo1 CoA-SH fluorescence; actives 0.21% (n = 390,000); Histone acetyltransferase KAT2A (Homo sapiens), Q92830
#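 Enzyme at 20nM final was mixed with library compounds for 15 min at room temperature. Peptide H3(1-25) at 75uM, acetyl-CoA at 70uM and ThioGlo1 at 50uM were then added. Plates were read immediately and after 20 min (Ex340nm/Em540nm).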
# BAZ2B inh: qHTS Assay for Inhibitors of BAZ2B | actives 4.4% (n = 360,000) | Potency, µM (titrated, usually from 114 µM), usual class: inhibitors | Bromodomain adjacent to zinc finger domain protein 2B (Homo sapiens), Q9UIF8 | AlphaScreen BAZ2B-H3K14Ac peptide displacement | AID 504333, 2011; also: nearly all actives have a fitted effect of over 60% in size
#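 BAZ2B (50 nM) with biotin-H3(5-23)K14Ac peptide (50 nM) in PBS pH 7.4, 0.01% Tween-20, preformed 30 min, then compound 30 min at room temperature; top concentration 110uM. AlphaScreen streptavidin donor/nickel chelate acceptor beads (10 ug/mL final), 20 min dark, signal read.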
# PI5P4Ka inh: qHTS for Inhibitors of phosphatidylinositol 5-phosphate 4-kinase (PI5P4K). PI5P4Kalpha enzyme, ADP-Glo luminescence, 60 min; hits give low values. max response, %. actives 1.2% (n = 330,000). AID 652105, 2013; active = max response of -50% or lower; inconclusive = between -30% and -50%; inactive = -30% or higher; also: value at the top dose of about 77 µM
# Target sequence (P48426 whole entry, looked up): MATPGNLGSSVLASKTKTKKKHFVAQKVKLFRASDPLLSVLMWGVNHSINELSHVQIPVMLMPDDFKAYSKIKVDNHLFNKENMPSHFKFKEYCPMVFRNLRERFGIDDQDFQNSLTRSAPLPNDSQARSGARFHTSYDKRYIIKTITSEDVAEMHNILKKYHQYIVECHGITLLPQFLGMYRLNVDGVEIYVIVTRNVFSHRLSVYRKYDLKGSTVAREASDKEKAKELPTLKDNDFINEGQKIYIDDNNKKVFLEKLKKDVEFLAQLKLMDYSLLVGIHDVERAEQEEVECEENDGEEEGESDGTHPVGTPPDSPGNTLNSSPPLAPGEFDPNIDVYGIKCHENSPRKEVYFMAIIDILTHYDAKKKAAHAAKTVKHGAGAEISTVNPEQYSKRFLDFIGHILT
#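 Quantitative HTS of the MLSMR library against PI5P4Kalpha with substrate. ATP added last at 5 microM final; room temperature, 60 minutes. Remaining ATP depleted, ADP converted and read as luminescence.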
# A number is an active result; n = inactive; u = inconclusive; x = no result given; [ ] = remark or other dose. Shown are actives, neighbours in structure and some others; about 7% of the full set was active somewhere. Unless noted, calls follow the shape of the dose curve; as a rule, active = well fitted curve in the direction sought with a large enough effect; inconclusive = small, poorly fitted or top-dose-only effect, or another doubt; inactive = no such curve, though single readings can be large; an effect the other way counts as inactive or inconclusive.
SMILES,HP1b chromo inh,JMJD2A Tudor inh,PLK1 PBD inh,GCN5L2 inh,BAZ2B inh,PI5P4Ka inh
CCN(CC)CCOC(=O)c1ccc(NC(=O)CCCN2C(=O)/C(=C/c3cccs3)SC2=S)cc1,u,40µM,n,n,n,n
O=C(OCCOCCO)c1ccccc1Nc1cccc(C(F)(F)F)c1,x,x,x,n,x,x
COc1ccc(-c2cn3c(n2)sc2cc(C(=O)NCC(C)c4ccccc4)ccc23)cc1 (stereo not drawn),n,n,x,n,n,x
COc1ccc(CCNC(=O)Cn2c(=O)n(-c3ccc(C)c(C)c3)c(=O)c3c(C)c(C)sc32)cc1OC,n,n,x,n,n,x
CCCCNc1c(-c2ccc(SC(C)CC)cc2)nc2cnccn12 (stereo not drawn),n,56µM,n,u,x,n
Cc1cc(C)cc(OCC(=O)Nc2cnn(CCCC(=O)O)c2)c1,n,n,n,n,n,n
CCc1ccc(C(=O)c2cn(CC(=O)Nc3cc(OC)ccc3OC)c3ccc(Cl)cc3c2=O)cc1,n,n,x,n,n,x
O=C(OCC(=O)N(C1CCCCC1)C1CCCCC1)c1ccncc1,n,u,21µM,n,n,n
CC1=NN(c2ccccc2)C(=O)/C1=C\c1cn(CCC#N)nc1-c1ccc(Cl)cc1,u,u,n,n,u,n
CC(=O)Oc1ccc2occ(/C=N/c3cc(=O)[nH]c(=S)[nH]3)c(=O)c2c1,n,n[11.4 µM],5.3µM,n,n,-51
COc1ccc(-c2cc(C(F)(F)F)nc(SCC(=O)N3CCCCC3)n2)cc1,n,n,x,n,n,x
CN(C)CCCNc1ncnc2ccc(-c3ccc4c(c3)OCO4)cc12,x,n,x,x,x,x
CCCc1ccc(S(=O)(=O)N2CCN(Cc3ccco3)CC2)cc1,n,n,n,n,n,n
CC1CCc2c(sc(/N=C/N(C)C)c2C#N)C1 (stereo not drawn),n,n,n,n,40µM,n
Cc1c(Cl)cc(-n2cnnn2)cc1[N+](=O)[O-],n,n,n,n,n,n
S=c1[nH]nc(-c2ccccc2)o1,n,n[11.4 µM],30µM,n,79µM,u
c1ccc(OCCOCCN2CCc3ccccc3C2)cc1,n,n,n,n,n,n
C[C@@H]1CN([C@H](C)CO)C(=O)CCCn2nncc2CO[C@H]1CN(C)S(=O)(=O)c1ccc(F)cc1,x,x,n,x,x,n
CCN1CCN(C(C)C(=O)Nc2c(C)n(C)n(-c3ccccc3)c2=O)CC1 (stereo not drawn),u,7.9µM,n,n,50µM,n
O=C(NCc1ccc(Cl)cc1)c1cccnc1,n,n[11.4 µM],24µM,n,n,n
CCOc1ccc(N2CSC3=C(C#N)C(c4ccco4)CC(=O)N3C2)cc1 (stereo not drawn),n,n,n,u,45µM,x
COc1ccccc1CNC(=O)CN(C)S(=O)(=O)c1ccc(F)cc1,n,n,n,n,n,n
Cc1ccc(CNc2ccc3c(c2)OCO3)cc1,n,45µM,n,x,50µM,x
O=C(CN1C(=O)NC2(CCCCC2)C1=O)NCCc1ccc(Cl)cc1Cl,n,n,n,n,x,n
CC1Sc2ccc(S(=O)(=O)CCC(=O)Nc3ccccc3Cl)cc2NC1=O (stereo not drawn),n,n,27µM,n,n,n
CCC(=O)N1CCc2cc(S(=O)(=O)CCC(=O)N3CCN(c4cc(C)ccc4C)CC3)ccc21,n,n,x,n,x,x
COc1ccccc1OCCOCCOc1ccc(C)cc1Br,n,n,n,n,n,n
O=C(NCc1ccc2c(c1)OCO2)C(=S)N1CCOCC1,n,n,n,n,n,n
c1ccc(-c2ccccc2OCCCN2CCCC2)cc1,u,8.9µM,n,n,u,n
COc1ccc(S(=O)(=O)Nc2ccc(Oc3ncccn3)c(Cl)c2)cc1,u,n[11.4 µM],5.3µM,n,n,u

# High-throughput results (PubChem)
